The structures appear in SMILES notation. Results filed as inconclusive are left out. Calls of active or inactive are those of the source. Unless noted, calls follow the shape of the dose curve; as a rule, active = well fitted curve in the direction sought with a large enough effect; inconclusive = small, poorly fitted or top-dose-only effect, or another doubt; inactive = no such curve, though single readings can be large; an effect the other way counts as inactive or inconclusive.

Assay [1] can be described thus: P-glycoprotein substrates identified in KB-3-1 adenocarcinoma cell line, qHTS therapeutic library screen (AID 1346986). Also: nearly all actives have a fitted effect of over 60% in size.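 Also: potency is for cytotoxicity meaning loss of cell viability.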 An outline of the steps: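 Resistance attributable to P-gp was assessed by comparing AC50 in KB-8-5-11 with parental KB-3-1 and by tariquidar reversal. Cells were exposed 72 h and viability read by CellTiter-Glo.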
Background: qHTS replaces the single test concentration by a dilution series.

The nature of assay [2]: P-glycoprotein substrates identified in KB-8-5-11 adenocarcinoma cell line, qHTS therapeutic library screen (AID 1346987). Also: nearly all actives have a fitted effect of over 65% in size. An outline of the steps: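 Steps: plate 500 KB-8-5-11 cells/well in DMEM + 10% FCS (colchicine removed); pin compounds in dose-response; incubate 72 h, 37 degree C, 5% CO2; add CellTiter-Glo, 5 min; read luminescence.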
The nature of assay [3]: Primary qHTS for inhibitors of nuclear receptor binding SET domain protein 2 (NSD2) in an isogenic RCH-ACV NSD2 p.E1099K mutant (9B) (AID 1645876). Also: nearly all actives have a fitted effect of over 70% in size.
Assay [4] is described as follows: Primary qHTS for inhibitors of nuclear receptor binding SET domain protein 2 (NSD2) in an RCH-ACV wild type WT cells (2C) (AID 1645877). Also: nearly all actives have a fitted effect of over 70% in size.
Assay [5] has as its target Catechol O-methyltransferase (Homo sapiens) (UniProt P21964). Put plainly: Confirmatory Screen for Target Class Profiling of Small Molecule Inhibitors of Methyltransferases (AID 1745852; calls by dose curve; as to activity change, negative = inhibition: % is scaled to controls: 0 for no effect and ±100 for the full control effect). To be noted: MTase-Glo luminescence, SAH detection, recombinant enzyme; measured here: COMT max response; stronger effect = lower value.
For assay [6], the target named is Guanidinoacetate N-methyltransferase (Homo sapiens) (UniProt Q14353). The assay is described as above. To be noted: activity change, negative = inhibition: at 57.3 µM (top of the series) unless noted.
Assay [7] addresses Nicotinamide N-methyltransferase (Homo sapiens) (UniProt P40261). The description is as above. To be noted: MTase-Glo luminescence, SAH detection, recombinant enzyme; measured here: NNMT max response; stronger effect = lower value.
Assay [8] has as its target Phenylethanolamine N-methyltransferase (Homo sapiens) (UniProt P11086). Described as above. To be noted: MTase-Glo luminescence, SAH detection, recombinant enzyme; measured here: PNMT max response; stronger effect = lower value.
Assay [9] has as its target Glutathione peroxidase 1 (Homo sapiens) (UniProt P07203). Put plainly: Primary qHTS Assay for Inhibitors of Recombinant Selenoprotein Glutathione Peroxidase 1 (GPX1) (AID 1845191). Also: nearly all actives have a fitted effect of over 65% in size. As to activity, negative = inhibition: % is scaled to controls: 0 for no effect and ±100 for the full control effect. An outline of the steps: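 Recombinant GPX1 (10 nM final) was preincubated with compound for 30 min at room temperature, then reacted with 1 mM GSH, 0.5 mM CHP, 0.5 mM NADPH and 100 nM glutathione reductase; NADPH fluorescence (340/450 nm) was read at 0 and 15 min.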
Potency is read from the fitted curve at half-maximal effect.

Chain of Nicotinamide N-methyltransferase (Homo sapiens) (P40261 whole entry, looked up): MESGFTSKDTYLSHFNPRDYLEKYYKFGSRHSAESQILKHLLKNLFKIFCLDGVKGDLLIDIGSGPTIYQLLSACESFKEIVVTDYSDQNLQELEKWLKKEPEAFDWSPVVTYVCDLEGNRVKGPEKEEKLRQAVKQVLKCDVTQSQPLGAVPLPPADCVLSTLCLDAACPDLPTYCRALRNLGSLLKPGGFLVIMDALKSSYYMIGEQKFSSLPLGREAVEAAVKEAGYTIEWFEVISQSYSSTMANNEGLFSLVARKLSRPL
Chain of Catechol O-methyltransferase (Homo sapiens) (P21964 whole entry, looked up): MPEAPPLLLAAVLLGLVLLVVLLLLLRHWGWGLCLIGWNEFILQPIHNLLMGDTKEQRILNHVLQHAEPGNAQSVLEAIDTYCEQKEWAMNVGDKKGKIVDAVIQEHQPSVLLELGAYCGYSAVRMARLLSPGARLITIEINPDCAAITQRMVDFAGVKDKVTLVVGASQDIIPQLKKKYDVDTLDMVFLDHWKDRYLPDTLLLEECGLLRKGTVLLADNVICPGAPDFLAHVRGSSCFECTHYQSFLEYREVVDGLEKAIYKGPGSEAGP
Chain of Phenylethanolamine N-methyltransferase (Homo sapiens) (P11086 whole entry, looked up): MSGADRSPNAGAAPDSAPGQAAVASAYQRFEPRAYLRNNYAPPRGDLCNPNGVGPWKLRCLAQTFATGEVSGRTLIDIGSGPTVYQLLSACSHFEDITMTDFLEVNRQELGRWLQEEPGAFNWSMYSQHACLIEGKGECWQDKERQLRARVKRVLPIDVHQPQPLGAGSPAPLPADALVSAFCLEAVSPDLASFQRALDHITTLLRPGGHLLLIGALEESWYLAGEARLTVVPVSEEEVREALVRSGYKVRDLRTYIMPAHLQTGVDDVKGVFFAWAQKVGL
Chain of Glutathione peroxidase 1 (Homo sapiens) (P07203 whole entry, looked up): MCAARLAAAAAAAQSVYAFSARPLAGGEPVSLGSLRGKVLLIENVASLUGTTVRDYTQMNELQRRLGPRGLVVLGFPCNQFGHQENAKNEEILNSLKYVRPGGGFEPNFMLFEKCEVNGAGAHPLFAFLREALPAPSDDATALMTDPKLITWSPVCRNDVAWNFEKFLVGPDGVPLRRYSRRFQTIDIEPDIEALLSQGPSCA

`O=C1c2ccccc2-c2nc3nnnn3nc21` (tested in a mixture with another compound): the Potency in [1] is 0.92 µM (active); in assay [2] it was 0.92 µM (active); in assay [3], 0.082 µM (active); in assay [4], 0.184 µM (active); in assay [6], 0.482 µM (active); in [9], 16.1 µM (active). The activity in assay [5] was -95.2%; in assay [7] it was -67.5%; in [8] it was -24.7%.

As to `O=C1c2ccccc2-c2c(NCCc3ccccc3)c(=O)[nH]c3cccc1c23`, the Potency in assay [1] was 1.03 µM (active); in [2], 1.16 µM (active); in assay [3] it was 5.17 µM (active); in [4] it was 4.61 µM (active). In addition, in assay [9], the Potency result was “inactive”.

Take `CC(C)n1nc(-c2ccc(NC(=O)Nc3cccc(C(F)(F)F)c3)cc2)c2c(N)ncnc21`: the Potency in [1] was 1.03 µM (active); in [2], 4.11 µM (active); in assay [3], 0.366 µM (active); in [4] it was 0.259 µM (active). The activity in assay [5] is -1.63%; in [7], -74.3%; in [8], -1.08%. In [6], this compound came in with an activity change, negative = inhibition of 0%. The Potency result in assay [9] was “inactive”.

For the compound `Cc1cc(N2CCOCC2)cc2[nH]c(-c3c(NCC(O)c4cccc(Cl)c4)cc[nH]c3=O)nc12` (stereo not given), the Potency is 2.06 µM (active) in assay [1], 5.8 µM (active) in assay [2], 1.64 µM (active) in assay [3] and 1.46 µM (active) in assay [4].

Regarding `CN(C)CC(=O)N1CCC[C@@H](n2nc(-c3ccc(Oc4ccccc4)cc3)c3c(N)ncnc32)C1`, the Potency in assay [1] was 20.6 µM (active); in [2], 20.6 µM (active); in assay [3], 1.64 µM (active); in [4], 1.64 µM (active).

As to `CCOc1ccc(/C=C2\SC(=O)N(CCN)C2=O)cc1`, the Potency result in [1], in [2], in [3] and in assay [4] was “inactive” throughout.

As for `CN1CCCN(C(=O)c2cccc(-c3ccc(/C=C4\C(=O)Nc5ccc(Cl)cc54)o3)c2)CC1`, the Potency in assay [1] was 8.2 µM (active); in assay [2] it was 9.2 µM (active); in [3], 0.231 µM (active); in assay [4] it was 0.231 µM (active).

Take `C[C@@]1(F)[C@H](O)[C@@H](CO)O[C@H]1n1ccc(N)nc1=O`: the Potency entry in [1], in [2], in assay [3] and in [4] was “inactive” throughout.

As to `COC[C@H](C)Oc1cc(O[C@@H](C)Cc2ccccc2)cc(C(=O)Nc2ccc(C(=O)O)cn2)c1`, the Potency result in assay [1], in assay [2], in assay [3], in assay [4] and in [9] was “inactive” in each case.

`O=C(Nc1cccc(Nc2cc(Nc3cccc(C(F)(F)F)c3)ncn2)c1)C1CC1`: the Potency in [1] was 0.92 µM (active); in assay [2], 0.92 µM (active); in assay [3], 0.731 µM (active); in assay [4], 0.92 µM (active); in assay [6] it was 21.5 µM (active). Also, the figures for the activity in [5], in assay [7] and in [8] were -58%, -68.1% and -61.4%, respectively. The Potency entry in assay [9] is “inactive”.

`CN(C)CCNC(=O)c1cccn2c(=O)c3cc4ccccc4cc3nc12`: the Potency is 1.19 µM (active) in assay [1], 1.19 µM (active) in [2], 0.668 µM (active) in [3] and 0.668 µM (active) in assay [4]. The activity in assay [5] worked out at 3%; in [7] it was 3.48%; in [8] it was 3.82%. For the same compound, the activity change, negative = inhibition in [6] was found to be 0.968% [at 12.7 µM]. Besides, the activity, negative = inhibition in [9] is 2.53% [at 9.52 µM] (inactive).

As to `[2H]C([2H])([2H])C(OC(=O)[C@H](C)N[P@](=O)(OC[C@H]1O[C@@H](n2ccc(=O)[nH]c2=O)[C@](C)(F)[C@@H]1O)Oc1ccccc1)C([2H])([2H])[2H]`, the Potency entry in [1], in assay [2], in [3] and in assay [4] was “inactive” in each case.

Turning to `C=CC(=O)Nc1cccc(Nc2nc(Nc3ccccc3)ncc2C)c1`, the Potency in assay [1] was 18.4 µM (active); in assay [2], 13 µM (active); in assay [3] it was 8.2 µM (active); in assay [4], 8.2 µM (active). In assay [9], the Potency result is “inactive”.

On to `O=C(O)c1c[nH]c2c(ccc3ccccc32)c1=O`, for which the Potency result in [1], in [2], in assay [3], in assay [4] and in [9] was “inactive” throughout.

Source of the values: PubChem BioAssay (NCATS).
